High-throughput results: PubChem BioAssay, National Center for Advancing Translational Sciences (NCATS)
In the library only some 10% were active in any assay of this set; here they are far more common.
NS1 function inh – qHTS Assay for Inhibitors of Influenza NS1 Protein Function. Potency, µM (doses to about 46.1 µM), for inactives: at the highest dose activity, positive = more growth. 270,000 compounds, 0.4% hits; calls by dose curve; also: actives are rising curves; nearly all actives have a fitted effect of over 50% in size
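Read-out: OD600 growth recovery of NS1-expressing budding yeast. Cells grown overnight at 30C in -URA glucose medium, washed, resuspended and diluted 1:100 in 2% galactose assay medium, pH 6.0. Same strain lacking NS1 served as positive control.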
Pf growth 48h – Primary qHTS for delayed death inhibitors of the malarial parasite plastid, 48 hour incubation | P. falciparum luciferase growth in erythrocytes, 48 h | Potency, µM (top dose mostly 28.7 µM), inactives show top-dose activity change, negative = inhibition, usual class: inhibitors | 310,000 compounds, 5.9% hits; also: % is scaled to controls: 0 for no effect and ±100 for the full control effect
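Luciferase-expressing P. falciparum in infected erythrocytes (2% hematocrit, 0.1% parasitemia final) in RPMI 1640/0.5% Albumax were exposed to compound for 48 hours at 37 C, 5% CO2; growth read as luminescence.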
Pf growth 96h – Primary qHTS for delayed death inhibitors of the malarial parasite plastid, 96 hour incubation. P. falciparum luciferase reporter growth, 96 h. Potency, µM (highest dose often 28.7 µM), inactives show at the top dose activity change, negative = inhibition, hits mostly inhibitors. 320,000 compounds, 6.9% hits. AID 504834, 2011; also: % is scaled to controls: 0 for no effect and ±100 for the full control effect
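Parasite growth measured via integrated firefly luciferase reporter in P. falciparum. Infected erythrocytes at 2% hematocrit, 0.05% parasitemia final were treated 96 hours at 37 C under 5% CO2, and luminescence was read.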
SARS PLpro yeast – qHTS of Yeast-based Assay for SARS-CoV PLP; Potency, µM (series often up to 32.9 µM), for the others: top-dose activity, positive = growth rescue, usual class: activators; S. cerevisiae expressing SARS-CoV PLpro, growth rescue; 330,000 compounds, 0.19% hits; AID 485353, 2010; calls by dose curve; also: 0% is about no effect; nearly all actives have a fitted effect of over 55% in size
Starred values were filed as active, the others as inactive; ? = inconclusive; nt = no result shown; [ ] = remark or other dose. Unless noted, calls follow the shape of the dose curve; as a rule, active = well fitted inhibition curve with a large enough effect; inconclusive = small, poorly fitted or top-dose-only effect, or another doubt; inactive = no such curve, though single readings can be large or run the other way. Potency is read from the fitted curve at half-maximal effect.

SMILES	NS1 function inh	Pf growth 48h	Pf growth 96h	SARS PLpro yeast
CN1C2CCC1/C(=C/c1ccccn1)C(=O)/C2=C\c1ccccn1	-60%	0.66µM*	0.47µM*	-81%
COc1ccc(N(CC(=O)NCc2ccc(C)cc2)S(=O)(=O)c2c(C)[nH]c(=O)[nH]c2=O)cc1	-10%	25%	4.7µM*	5%
CCOc1ccccc1NC(=O)COC(=O)c1nc2nccc(C)n2n1	nt	nt	nt	13%
O=S(=O)(Nc1ccccc1F)c1cccc(NC(=S)NCCN2CCOCC2)c1	nt	nt	nt	3%
COc1ccc(Nc2nc(N)nc(CSc3nccc(C)n3)n2)cc1	-1%	16%	5.2µM*	1%
COc1cccc(OC)c1C(=O)Nc1ccnn1C	0%	-7%	23%	-5%
C[C@H](NC(=O)c1nc[nH]c1C(=O)N[C@@H](Cc1ccccc1)C(=O)OC(C)(C)C)c1ccccc1	?	3.3µM*	?	-1%
COc1ccc(C(C(=O)NC(C)(C)C)N(C(=O)CNC(=O)c2cccs2)c2ccc(C(C)C)cc2)cc1OC (stereo unspecified)	?	12µM*	8.3µM*	4%
CCCCNC(=O)c1ccc2c(c1)S(=O)(=O)c1ccccc1C2=O	-10%	13%	-20%	?
COc1ccc(C2=NOC(Cn3nc(C(=O)NCc4cccc(C(F)(F)F)c4)cc3-c3ccccc3)C2)cc1 (stereo unspecified)	nt	4.7µM*	4.7µM*	-2%
Cc1nn(C2CCS(=O)(=O)C2)c2nc(C3CC3)cc(C(=O)Nc3cccc(C#N)c3)c12 (stereo unspecified)	nt	?	?	5%
Cc1cc(-n2c(C)cc(C(=O)CSc3nnnn3-c3ccc(Cl)cc3)c2C)no1	-6%	12µM*	12µM*	-18%
COc1ccccc1N(C)S(=O)(=O)c1ccc(Cl)c(C(=O)NCC2(N(C)C)CCCCC2)c1	nt	?	9.3µM*	1%
CC(=O)c1ccc(NC(=O)C2CCCNC2=O)cc1 (stereo unspecified)	4%	15%	5.2µM*	-2%
CCN1CCS/C1=C/C=C/C1=[N+](CC)CCS1	-3%	0.74µM*	0.66µM*	-9%
Cc1cc(C)c2nc(Cl)c(CN(Cc3ccco3)C(=O)Nc3ccccc3C)cc2c1	?	12µM*	?	-17%
O=c1c2cccnc2[nH]c(=S)n1CCCN1CCN(c2ccc(F)cc2)CC1	-8%	8%	nt	8%
CCC(NC(=O)COc1cc2c(c3oc(=O)c(C)c(C)c13)CCC(C)(C)O2)C(=O)O (stereo unspecified)	-1%	11%[0.00184 µM]	?	-1%
O=S(=O)(c1ccc(F)cc1)N1CCCc2ccccc21	-23%	29%	1.7µM*	-8%
CCOc1ccc(-c2nc(N)ncc2-c2ccc(Cl)cc2)c(O)c1	15%	10µM*	?	-6%
CCCCn1c(N)c(N(CCOC)C(=O)C2CC(=O)N(Cc3ccco3)C2)c(=O)[nH]c1=O (stereo unspecified)	nt	?	-3%	-3%
CCCCN1C=C(C(=O)OC)C(c2ccccc2Cl)C(C(=O)OC)=C1	-12%	-19%[1.15 µM]	-21%	0%
CCOC(=O)c1cn(CC2CC2)c2cc(F)c(F)cc2c1=O	4%	-18%	?	-1%
CCn1nnc(NC(=O)c2cccnc2)n1	13%	21%	77%	8%
COc1ccc(Nc2nc(NCCN3CCOCC3)nc(Nc3ccc(OC)cc3)n2)cc1	0%	6%[0.00184 µM]	13%	0%
SMILES	NS1 function inh	Pf growth 48h	Pf growth 96h	SARS PLpro yeast
Cc1ccc(N2C(=O)CN(Cc3cccs3)C2=S)cc1C	14%	-13%	7%	-7%
N#Cc1c(N)nc2c3c(sc(=N)c2c1N)NC(=O)CC3c1c(F)cccc1Cl (stereo unspecified)	8%	?	8.3µM*	-11%
COc1ccc(CNC(=O)CCCn2nc(C)n3ccnc3c2=O)cc1	-2%	4%	10%	3%
Cc1ccc(S(=O)(=O)N(C)c2ccccc2C(=O)N2CCOCC2)cc1	1%	71%	-25%	-7%
CCc1ccc(/C=N/NC(=O)c2cc(-c3ccccc3OC)nc3ccccc23)s1	-5%	nt	2.6µM*	-3%
COc1ccc2c(c1OC)C(=O)N1N=C(c3ccc(Cl)cc3)CC21 (stereo unspecified)	-17%	5.9µM*	-16%	-17%
CCN(CC)CCCNC(=O)C1CCN(C(=O)c2cc3sccc3n2Cc2ccc(F)cc2)CC1	-6%	nt	24%	-1%
CCn1c(Cc2cccn2C)nnc1SCC(=O)c1ccc(C)cc1	-4%	13µM*	15µM*	-7%
